Results filed as inconclusive are left out. A call without a number means that no potency is given here. Active and inactive are the calls of the source. Calls follow the shape of the dose curve; as a rule, active = well fitted inhibition curve with a large enough effect; inconclusive = small, poorly fitted or top-dose-only effect; inactive = flat fitted curve, though single readings scatter.
Target: Calcium and integrin-binding protein 1 (Homo sapiens) (UniProt Q99828)
Test: Primary qHTS for Identification of Calcium Integrin Binding Protein 1 (CIB1) Competitor (AID 1508620);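 also: GST tagged CIB1 binding a fluorescein labelled alphaIIb integrin peptide tracer; top concentration of the series differs between compounds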
Settings: CIB1-GST / FITC-alphaIIb peptide fluorescence polarization; series mostly up to 114 µM
Summary of the method: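 CIB1-GST (1 uM final) and compound incubated 15 min at room temperature before adding FITC-alphaIIb peptide tracer (100 nM final). Competition for binding read by fluorescence polarization (ex 480, em 540) after another 15 min at room temperature.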

Sequence of Calcium and integrin-binding protein 1 (Homo sapiens) (Q99828 whole entry, looked up): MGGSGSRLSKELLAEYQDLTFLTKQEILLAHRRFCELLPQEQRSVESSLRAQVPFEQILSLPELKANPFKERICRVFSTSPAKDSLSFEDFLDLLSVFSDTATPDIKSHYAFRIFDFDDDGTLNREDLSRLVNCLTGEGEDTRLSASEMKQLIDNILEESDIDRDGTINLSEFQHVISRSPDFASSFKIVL

| Compound | Potency |
| --- | --- |
| CCC(C)/C=C(C)/C=C/C1=CC2=CC(=O)C3(C)OC(C)(O)C(C(=O)OC)C3C2=CO1 (stereo not given) | inactive |
| CCC(C(C)O)n1ncn(-c2ccc(N3CCN(c4ccc(OCC5COC(Cn6cncn6)(c6ccc(F)cc6F)C5)cc4)CC3)cc2)c1=O (stereo not given) | inactive |
| C=C1C(=O)OC2/C=C(\C)CC3C=C(CC/C=C(\C)CCC12)C(=O)O3 (stereo not given) | inactive |
| OC(CC1c2ccccc2-c2cncn21)C1CCCCC1 (stereo not given) | inactive |
| O=C(Nc1ccccc1C(=O)Nc1ccc(CCO)cc1)c1ccc([N+](=O)[O-])cc1 | inactive |
| CCc1cc(C(N)=O)ccc1-n1nc(C(C)C)c2c(-n3cnc(-c4cnn(C)c4)c3)ccnc21 | inactive |
| CC(=O)O[C@@H]1[C@@H](O)[C@H](O[C@@H]2[C@@H](O)[C@@H](O)[C@H](O[C@H]3[C@H](O[C@H]4[C@H](O[C@H]5CC[C@@]6(C)C(CC[C@]7(C)C6CC=C6[C@@H]8CC(C)(C)CC[C@]8(C(=O)O)CC[C@]67C)[C@]5(C)CO)O[C@H](CO)[C@@H](O)[C@@H]4O)OC[C@@H](O)[C@@H]3O)O[C@H]2C)OC[C@H]1O (stereo not given in full) | inactive |
| CC(C)(C)NC(=O)[C@H]1CC[C@H]2[C@@H]3CC[C@H]4NC(=O)CC[C@]4(C)[C@H]3CC[C@]12C | inactive |
| O=C(NCc1ccccc1-c1ccccc1C(=O)NCCc1ccccn1)OCc1ccccc1 | inactive |
| Cc1ccc(N2CCN(S(=O)(=O)N3CCCCC3)CC2)c(C)c1 | inactive |
| O=C1COC2(CCN(S(=O)(=O)c3ccc(-c4ccc5cccnc5c4)cc3)CC2)CN1C1CC1 | inactive |
| COc1cc(C#N)ccc1S(=O)(=O)Nc1ccc2c(c1)cc(C)c(=O)n2C | inactive |
| CO[C@H]1O[C@@H]2O[C@@]3(C)CCC4[C@H](C)CCC([C@H]1C)[C@]42OO3 (stereo not given in full) | inactive |
| COc1ccc2cc(-c3cc(-c4cc(Cl)cc(Cl)c4)nn3C(C)c3ccc(C(=O)NCCC(=O)O)cc3)ccc2c1 (stereo not given) | inactive |
| CC(C)CCCCC(=O)N[C@@H](CO)C(=O)N[C@@H](CC(C)C)C(=O)[C@@]1(CO)CO1 | inactive |
| CS(=O)(=O)c1ccc(Oc2cc(F)cc(C#N)c2)c2c1[C@H](O)C(F)(F)C2 | inactive |
| CCOc1cc(C(C)(C)C)ccc1C1=NC(C)(c2ccc(Cl)cc2)C(C)(c2ccc(Cl)cc2)N1C(=O)N1CCN(CCCS(C)(=O)=O)CC1 (stereo not given) | inactive |
| C/C(=C/C=C\C=C\Cc1cnco1)[C@@H](O)C(C)(C)C(N)=O | inactive |
| O=C(NO)c1cnc(N2CCN(S(=O)(=O)c3ccc4ccccc4c3)CC2)nc1 | inactive |
| C=C(C)[C@@H]1CC[C@]2(C(=O)O)CC[C@]3(C(=O)O)[C@H](CCC4[C@@]5(C)CCC(=O)C(C)(C)C5CC[C@]43C)C12 (stereo not given in full) | inactive |

| Compound | Potency |
| --- | --- |
| COC(=O)/C=C/C=C/C(=O)OC1C=C2COC(=O)C2(O)C2(C)CCCC(C)(C)C12 (stereo not given) | inactive |
| CC1=C2C[C@@]3(C)C(CCC[C@@H]3C)C(O)C2OC1=O (stereo not given in full) | inactive |
| CCc1cccc(CC)c1-n1c(C=C(C)C)c(C(=O)N2CCNCC2)cc(-c2nc(-c3ccc(C(F)(F)F)cc3)cs2)c1=O | inactive |
| CCC(C)/C=C(C)/C=C/C1=CC2=C(Cl)C(=O)C(C)(OC(C)=O)C(=O)C2(O)C(OC)O1 (stereo not given) | inactive |
| CC1(C(=O)Nc2ccc(F)nc2)CCCN1c1nc(Nc2cc(C3CC3)[nH]n2)c2cccn2n1 (stereo not given) | inactive |
| C=C1C(=O)O[C@@H]2/C=C(\C)CC/C=C(/C=O)[C@H](OC)[C@@H](OC(=O)C(C)C)[C@@H]12 | inactive |
| CC1CCC(=O)CC(SCC(O)C(=O)O)CCC(=O)O1 (stereo not given) | inactive |
| CC1CCCC(O)CCC/C=C/c2cc(OS(=O)(=O)O)cc(O)c2C(=O)O1 (stereo not given) | inactive |
| CCCCNc1ncc(-c2ccc(CN3CCOCC3)cn2)c(NC2CCC(O)CC2)n1 (stereo not given) | inactive |
| C=C1/C(=C/C=C2\CCC[C@]3(C)[C@@H]([C@H](C)/C=C/[C@H](O)C4CC4)CC[C@@H]23)C[C@@H](O)C[C@@H]1O | inactive |
| C=C1C(=O)O[C@@H]2C[C@@]3(C)C[C@@H](O)C[C@H](C)C3=C[C@H]12 | inactive |
| CCCSc1nc(N[C@@H]2C[C@H]2c2ccc(F)c(F)c2)c2nnn([C@@H]3C[C@H](OCCO)[C@@H](O)[C@H]3O)c2n1 | inactive |
| CC(C)C(C)C(O)C1CC23CC(=O)C4(O)C(=C2CCC3C1C)C=CC1(O)CC(O)CCC14C (stereo not given) | inactive |
| CC(=O)OC1CC(O)(C(C)C)C2C(OC(=O)c3ccc(O)cc3)C=C(C)C(=O)CC12C (stereo not given) | inactive |
| COc1cc(/C=C2\CCCN([C@@H](C)c3ccc(F)cc3)C2=O)ccc1-n1cnc(C)c1 | inactive |
| C=C1C(=O)O[C@@H]2C[C@@]3(C)CCCC(=C)[C@]3(O)C[C@H]12 | inactive |
| CC(C)S(=O)(=O)NC[C@@H]1CC(c2ccc(N3CCCC3)c(F)c2)=NO1 | inactive |
| CC(=O)O[C@@H]1[C@@H](OC(C)=O)[C@H](C)O[C@@H](O[C@H]2[C@@H]3C=CO[C@@H](O[C@@H]4O[C@H](CO)[C@@H](O)[C@H](O)[C@H]4O)[C@@H]3[C@@]3(CO)O[C@@H]23)[C@@H]1OC(=O)/C=C/c1ccccc1 | inactive |
| Cn1cc(-c2ccc3c(c2)CCN3C(=O)Cc2cccc(C(F)(F)F)c2)c2c(N)ncnc21 | inactive |
| COc1ccc(CCO[C@@H]2O[C@H](CO[C@H]3OC[C@](O)(CO)[C@H]3O)[C@@H](OC(=O)/C=C/c3ccc(O)c(O)c3)[C@H](O[C@@H]3O[C@@H](C)[C@H](O)[C@@H](O)[C@H]3O)[C@H]2O)cc1OC | inactive |

Source: PubChem BioAssay (NCATS)
